Assay [1] is described as follows: qHTS assay to identify small molecule antagonists of the estrogen related receptor (ERR) signaling pathway from Tox21 library - cell viability counter screen (AID 1224834). Also: nearly all actives have a fitted effect of over 30% in size. Also: potency is read from the fitted curve at half-maximal effect. The method, boiled down:
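CellTiter-Fluor fluorescence measured; ERR cells; 17.5 h compound incubation at 37 C; 30 min reagent step.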
(qHTS replaces the single test concentration by a dilution series.)

Assay [2] is described as follows: qHTS assay to identify small molecule agonists of the constitutive androstane receptor (CAR) signaling pathway - cell viability counter screen (AID 1224836). Also: nearly all actives have a fitted effect of over 45% in size. Also: potency is read from the fitted curve at half-maximal effect. As to viability change, negative = cytotoxic: series mostly up to about 92 µM. The method in brief:
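Cell viability multiplexed with the CAR agonist screen: CellTiter-Fluor fluorescence after 23 hr at 37 C. HepG2-CYP2B6-hCAR cells got compounds at 15 concentrations with PK11195 at 0.75 uM final.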

Assay [3] in a line: qHTS assay to identify small molecule antagonists of the constitutive androstane receptor (CAR) signaling pathway - cell viability counter screen (AID 1224837). Also: nearly all actives have a fitted effect of over 45% in size. Also: potency is read from the fitted curve at half-maximal effect. As to activity change, negative = cytotoxicity: series mostly up to about 92 µM. The method in brief:
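Using CellTiter-Fluor, viability is scored in HepG2 cells stably carrying hCAR and a 2.2kb CYP2B6 reporter after 23 hr compound exposure across 15 concentrations, with CITCO present at 50 nM.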

The target in assay [4] is Nuclear receptor subfamily 1 group I member 3 (Homo sapiens) (UniProt Q14994). The assay can be described thus: qHTS assay to identify small molecule antagonists of the constitutive androstane receptor (CAR) signaling pathway (AID 1224838).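 Also: HepG2 cells stably expressing hCAR with CYP2B6 luciferase reporter stimulated by CITCO; nearly all actives have a fitted effect of over 40% in size.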 Also: potency is read from the fitted curve at half-maximal effect. The method, boiled down: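 Reporter luminescence was quantified after 24 h exposure of hCAR/CYP2B6-2.2kb double-stable HepG2 cells to compounds at 15 concentrations in the presence of 50 nM CITCO final.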
Sequence of Nuclear receptor subfamily 1 group I member 3 (Homo sapiens) (Q14994 whole entry, looked up): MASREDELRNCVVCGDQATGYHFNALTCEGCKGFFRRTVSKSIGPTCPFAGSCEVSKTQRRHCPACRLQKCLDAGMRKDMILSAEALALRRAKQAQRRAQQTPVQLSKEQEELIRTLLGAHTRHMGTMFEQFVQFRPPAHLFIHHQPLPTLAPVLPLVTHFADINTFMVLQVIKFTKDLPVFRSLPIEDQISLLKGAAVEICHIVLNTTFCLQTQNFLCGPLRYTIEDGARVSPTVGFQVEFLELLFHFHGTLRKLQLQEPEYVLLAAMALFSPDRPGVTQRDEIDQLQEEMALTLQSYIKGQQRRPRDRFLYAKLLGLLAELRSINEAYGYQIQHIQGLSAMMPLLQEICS

Assay [5] can be described thus: qHTS assay to identify small molecule antagonists of the estrogen related receptor signaling pathway with the pleiotropic PPARgamma coactivator (PGC) from Tox21 10K library - cell viability counter screen (AID 1224840; active = well fitted cell-killing curve with a large enough effect in the repeat runs, not every such curve was filed as active; also: nearly all actives have a fitted effect of over 40% in size). The method in brief: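 Here the PGC/ERR cells serve as a cytotoxicity control: they are exposed to compounds for 17.5 hours at 37 C, and live-cell signal is quantified using CellTiter-Fluor fluorescence.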

Assay [6] deals with Nuclear receptor subfamily 1 group I member 3 (Homo sapiens) (UniProt Q14994). Put plainly: qHTS assay to identify small molecule agonists of the constitutive androstane receptor (CAR) signaling pathway (AID 1224839). Also: nearly all actives have a fitted effect of over 15% in size. Also: potency is read from the fitted curve at half-maximal effect. The method, boiled down:
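Luminescent ONE-Glo read-out after 24 hr, 37 C exposure of double-stable HepG2-CYP2B6-hCAR reporter cells to a 15-point compound series, in the presence of 0.75 uM PK11195 (final).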

A short description of assay [7]: qHTS assay to identify small molecule antagonists of the estrogen related receptor signaling pathway with the pleiotropic PPARgamma coactivator (PGC) from Tox21 10K library (AID 1224841; call rule not given here; also: actives are mostly falling curves and most rising ones were filed inactive; nearly all actives have a fitted effect of over 50% in size; also: potency is read from the fitted curve at half-maximal effect). The method in brief: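 Each well held 2,000 PGC/ERR cells, pre-incubated six hours (37 C, 5% CO2). Test substances in DMSO were added by pin tool and left for 18 h at 37 C before luciferase detection by One-Glo.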

Assay [8] in a line: qHTS assay to identify small molecule agonists of the estrogen related receptor signaling pathway with the pleiotropic PPARgamma coactivator (PGC) from Tox21 10K library (AID 1224842). Also: nearly all actives have a fitted effect of over 15% in size. The method, boiled down: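 PGC/ERR reporter cell line, 2,000 cells per well, incubated 6 h at 37 C before 23 nL compound in DMSO was added. After 18 h at 37 C, One-Glo luminescence read following 30 min at room temperature.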

Assay [9] addresses Luciferin 4-monooxygenase (Photinus pyralis) (UniProt P08659). The assay can be described thus: qHTS assay to identify small molecule inhibitors of firefly luciferase (AID 1224835). Also: nearly all actives have a fitted effect of over 25% in size. Also: potency is read from the fitted curve at half-maximal effect. The method in brief: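 Biochemical qHTS: compounds run as interplate titrations against purified firefly enzyme, with D-luciferin and ATP each at its KM concentration. Light output recorded by CCD imaging.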

Structures are written as SMILES. Inconclusive results are not listed. Unmarked numbers belong to inactive results. Activity calls are given as the source filed them. Unless noted, calls follow the shape of the dose curve; as a rule, active = well fitted curve in the direction sought with a large enough effect in the repeat runs; inconclusive = weak or mixed curves; inactive = no such curve, though single readings can be large; an effect the other way counts as inactive or inconclusive.
% is scaled to controls: 0 for no effect and ±100 for the full control effect.

Sequence of Luciferin 4-monooxygenase (Photinus pyralis) (P08659 whole entry, looked up): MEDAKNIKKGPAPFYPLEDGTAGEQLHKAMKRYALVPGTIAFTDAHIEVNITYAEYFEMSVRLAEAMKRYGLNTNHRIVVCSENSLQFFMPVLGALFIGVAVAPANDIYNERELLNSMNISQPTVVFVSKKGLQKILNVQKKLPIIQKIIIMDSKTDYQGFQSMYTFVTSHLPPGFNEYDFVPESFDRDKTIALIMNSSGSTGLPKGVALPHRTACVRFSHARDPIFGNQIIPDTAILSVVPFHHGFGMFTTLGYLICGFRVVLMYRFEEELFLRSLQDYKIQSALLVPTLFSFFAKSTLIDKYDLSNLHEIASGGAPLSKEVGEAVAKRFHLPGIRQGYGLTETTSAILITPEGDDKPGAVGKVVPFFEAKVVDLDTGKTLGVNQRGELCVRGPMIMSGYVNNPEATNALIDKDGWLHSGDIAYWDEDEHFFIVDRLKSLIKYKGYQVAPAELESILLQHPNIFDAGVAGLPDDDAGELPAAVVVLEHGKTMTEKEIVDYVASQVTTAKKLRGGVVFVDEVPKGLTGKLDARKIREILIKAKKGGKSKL

For `CCC(C)(C)C(=O)O`, the Potency result in [1], in assay [2], in assay [3], in assay [4] and in [5] was “inactive” each time.

Turning to `CCOC(=O)N1CCC(Nc2ccc(Cl)cc2N)CC1`, the Potency result in assay [2], in assay [3], in assay [4], in assay [6] and in assay [5] was “inactive” throughout.

Consider `CCCCCCCCCCCCCC(=O)OCC(O)CO` (stereo not given), for which the Potency entry in assay [1], in assay [2], in assay [3], in [4], in [5] and in assay [7] was “inactive” each time. For the same compound, the Potency entry in assay [8] was “inactive”.

On to `CC(C)(C)NCC(O)COc1cccc2c1C[C@H](O)[C@H](O)C2` (stereo not given in full), for which the Potency entry in assay [1], in assay [2], in [3] and in assay [5] was “inactive” each time.

Consider `CC1=CC[C@@H]2C[C@H]1C2(C)C`, for which the figures for the viability change, negative = cytotoxic in assay [1], in assay [2] and in assay [5] were 2.93% [at 19 µM], 1.82% [at 19 µM] and -1.25% [at 19 µM], respectively. Further, the activity change, negative = cytotoxicity in assay [3] was -2.4% [at 19 µM].

For the compound `CCOc1ncc(F)c(=O)[nH]1`, the Potency result in [1], in [2], in [3] and in assay [5] was “inactive” in each case.

For the compound `c1ccc(CCCc2ccncc2)cc1`, the Potency entry in assay [1], in assay [2], in assay [3] and in assay [5] was “inactive” each time.

For `Cc1cccc2sc(N)nc12`, the Potency entry in [1], in assay [2], in assay [3], in assay [4] and in assay [5] was “inactive” each time.

Take `CCCc1nc2c(C)cc(-c3nc4ccccc4n3C)cc2n1Cc1ccc(-c2ccccc2C(=O)O)cc1`: in assay [9], the Potency was 13.8 µM (active). Moreover, the Potency result in [2], in assay [3], in assay [4], in [6] and in assay [5] was “inactive” in each case.

Regarding `C=C(C)c1ccccc1`, the Potency entry in [1], in assay [2], in [3], in assay [4] and in assay [5] was “inactive” each time.

`COc1cc(C(C)=O)ccc1OCCCN1CCC(c2noc3cc(F)ccc23)CC1`: the Potency result in [3], in [4], in assay [6] and in assay [5] was “inactive” in each case.

For `O=[N+]([O-])C1(Br)COCOC1`, the Potency in assay [9] was 25.2 µM (active). Also, the Potency result in [3], in [6], in [7] and in assay [8] was “inactive” throughout.

With `Cc1ccc(N(CC2=NCCN2)c2cccc(O)c2)cc1`, the Potency result in assay [9], in assay [2], in [3], in [4], in assay [6] and in assay [5] was “inactive” in each case.

With `CN(C)CC/C=C1\c2ccccc2Sc2ccc(Cl)cc21`, the Potency result in [9], in assay [6] and in assay [7] was “inactive” in each case.

Take `CCCCCCC(O)CCOC(C)=O` (stereo not given): the Potency result in [1], in assay [2], in assay [3], in assay [5], in assay [7] and in assay [8] was “inactive” throughout.

Consider `Cc1cc([N+](=O)[O-])ccc1N`, for which, in assay [1], the Potency was 33.9 µM (active). The Potency entry in [4] and in [6] was “inactive” throughout.

Regarding `Nc1nc2ccc(OC(F)(F)F)cc2s1`, the values for the Potency in [9] and in assay [6] were 24.5 µM (active) and 11.9 µM (active), respectively. Besides, the Potency result in assay [2], in assay [3], in [4] and in assay [5] was “inactive” in each case.

As to `C[C@H](CS)C(=O)N1CCC[C@H]1C(=O)O`, the Potency result in assay [1], in [2], in assay [3], in assay [4] and in [5] was “inactive” throughout.

In the case of `COc1ccc(-n2nc(C(F)F)cc2-c2ccc(S(C)=O)cc2)cc1` (stereo not given), the Potency entry in [1], in assay [2], in [3] and in assay [5] was “inactive” each time.

For `CCCCCCCC(=O)Oc1c(Br)cc(C#N)cc1Br`, the Potency result in assay [2], in assay [3], in assay [4], in assay [6], in assay [5] and in assay [8] was “inactive” in each case. Besides, in assay [7], the Potency is 43.1 µM (active).

For the compound `NC(=O)c1ccccc1[N+](=O)[O-]`, the Potency entry in [1], in assay [2], in assay [3] and in [5] was “inactive” throughout.

For `COc1cc(NCc2ccc3nc(N)nc(N)c3c2C)cc(OC)c1OC`, the Potency result in [9], in [2], in assay [6], in assay [5] and in assay [8] was “inactive” each time. Besides, the Potency was 0.0266 µM (active) in assay [4] and 0.075 µM (active) in assay [7].

For the compound `ClC1=C(Cl)C1(Cl)Cl`, the Potency entry in assay [1], in assay [2], in assay [3], in [4], in [5] and in assay [7] was “inactive” throughout. In addition, the Potency entry in [8] is “inactive”.

For the compound `Cc1cc(CCC(=O)OCCOCCOCCOC(=O)CCc2cc(C)c(O)c(C(C)(C)C)c2)cc(C(C)(C)C)c1O`, the Potency entry in assay [9], in assay [2], in assay [3], in [4], in assay [6] and in assay [5] was “inactive” each time.

Take `COc1ccc(N)c([N+](=O)[O-])c1`: the Potency result in [9], in assay [2], in assay [3], in assay [4] and in [5] was “inactive” throughout.

As for `CC(C)(O)CCc1ccccc1`, the Potency result in assay [1], in assay [2], in assay [3] and in assay [5] was “inactive” in each case.

For the compound `Nc1cccc2c(N)cccc12`, the Potency in assay [2], in assay [3] and in [6] was 24.3 µM (active) each time. For the same compound, the Potency result in assay [4] was “inactive”.

Regarding `CCCCCCCCCCCCCOS(=O)(=O)O`, the Potency result in assay [1], in assay [2], in [3] and in assay [5] was “inactive” each time.

Turning to `CCCCC(CC)COS(=O)(=O)O` (stereo not given), the Potency entry in assay [1], in [2], in assay [3], in assay [5], in assay [7] and in [8] was “inactive” each time.

The values are drawn from PubChem BioAssay (Tox21).
